# Chlamy TAG: increases triacylglycerol in Chlamydomonas reinhardtii. Chlamydomonas reinhardtii TAG, Nile Red fluorescence, 72 h. calls only at 10 µM (by protocol). 44,000 compounds, 0.84% hits. AID 1159537; call rule not given here;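 further: hits raise Nile Red signal meaning more stored TAG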
# * marks the source's active call; other numbers are inactive results; i = inactive; + = active, no number. The entries come from a sample that favours hits as a whole.
SMILES,Chlamy TAG
COc1ccc(OCCCN2CCCCC2)cc1,+
Oc1ccccc1CNCCC12CC3CC(CC(C3)C1)C2,+
O=[N+]([O-])c1ccc(CN2CCCCC2)cc1,i
CC1CCCN(C2CCN(S(=O)(=O)c3ccc(F)cc3)CC2)C1 (stereo not given),+
COc1cc2c(cc1OC)CN(Cc1ccc(F)cc1)CC2,+
COc1ccc(NC2CC(=O)N(c3ccc(I)cc3)C2=O)cc1 (stereo not given),i
Clc1ccc(OCCN2CCOCC2)c(Br)c1,i
CC(=O)NS(=O)(=O)c1ccc(NC(=O)CCCOc2ccccc2)cc1,i
CN1CCN(CCOc2ccc(C(C)(C)c3ccccc3)cc2)CC1,+
CN(CC(O)COCc1ccccc1)C1CCCCC1 (stereo not given),i
Cc1nc(-c2coc3cc(O)cc(C)c3c2=O)cs1,i
CN1CCN(Cc2ccc(-c3ccccc3Cl)o2)CC1,+
COc1ccc(CCNC(=O)CSc2nnc(CSc3nc(C)cc(C)n3)o2)cc1OC,i
O=C(N1CCC(c2ccccc2)CC1)C12CC3CC(CC(C3)C1)C2,i
O=[N+]([O-])c1ccc(S(=O)(=O)N2CCN(Cc3cc(Br)ccc3O)CC2)cc1,i
CCc1ccccc1NC(=O)CCC1CCCC1,i
COc1ccc(NC(N)=Nc2nc(C)cc(C)n2)c(OC)c1,i
O=C(C1CCN(CCCc2ccccc2)CC1)N1CCCCC1,i
COc1cc(C(=O)Nc2ccc(S(=O)(=O)Nc3ncccn3)cc2)cc(OC)c1OC,+
Cc1cc(-c2ccc(NC(=O)c3ccco3)c(C)c2)ccc1NC(=O)c1ccco1,i
Nc1nnc(Sc2ccc([N+](=O)[O-])c3ncccc23)s1,i
CCCn1c(N2CCCCC2)nc2c1c(=O)[nH]c(=O)n2C,i
COc1cc(C(=O)Nc2cccc(NC(=O)c3ccccc3)c2)cc(OC)c1OC,i
O=C(Nc1ccccc1F)[C@@H]1C2C=CC(C2)[C@@H]1C(=O)O (stereo not given in full),i
CC(C)(Oc1ccc(Cl)cc1)C(=O)N1CCN(c2ccc(F)cc2)CC1,+
SMILES,Chlamy TAG
COc1ccccc1N1CCN(C2CCN(Cc3ccc(Br)cc3)CC2)CC1,i
COc1ccc(CNC(=O)NC23CC4CC(CC(C4)C2)C3)cc1,i
Cc1nc2ccc(NC(=O)Nc3ccc(N(C)C)cc3)cc2nc1C,i
COc1cc(NS(=O)(=O)c2ccc(NC(=O)c3ccc(OC(C)C)cc3)cc2)nc(OC)n1,i
OC(COc1ccc(Br)cc1)CN1CCOCC1 (stereo not given),i
CCN1CCN(CC(O)COCCC23CC4CC(CC(C4)C2)C3)CC1 (stereo not given),+
O=C(Nc1ccc(Cc2ccncc2)cc1)c1cc(Br)ccc1Cl,+
O=C(Nc1cccnc1)c1ccc(-c2ccc(Cl)cc2)o1,i
COc1ccc(NC(=O)CCC2CCCCC2)c([N+](=O)[O-])c1,+
COc1ccc(NC2=C(N(C)C)C(=O)c3ccccc3C2=O)cc1,i
Cc1cccc(NC(=O)COc2ccc(Br)cc2)c1C,i
COc1cc(NC(=O)c2cccc([N+](=O)[O-])c2C)ccc1NC(=O)c1cc2ccccc2o1,i
COc1cc(C(=O)Nc2cccc(C(=O)c3ccc(C)c(C)c3)c2)cc(OC)c1OC,+
COc1ccc(CN2CCN(c3ccccc3Cl)CC2)c(OC)c1OC,i
Cc1cccc(Cn2c(C(C)O)nc3ccccc32)c1 (stereo not given),i
CN1CC=C(CNc2cccc3c2CCCC3)CC1,+
Cc1ccccc1C(=O)Nc1ccc(Br)cc1C(C)C,i
COc1cccc(NC2=C(N(C)C)C(=O)c3ccccc3C2=O)c1,+
COc1cc(C(=O)Nc2nc3c(s2)CCCC3)cc(OC)c1OC,+
COc1ccc(CN2CCCN(C)CC2)c(OC)c1,i
CCC(C)N1CCN(CC2CC3C=CC2C3)CC1 (stereo not given),i
Cc1ccc(NC(=O)CCC(=O)O)cc1I,i
CC1CCCC(C)N1CC(O)COc1ccc(Br)cc1 (stereo not given),i
COc1ccccc1CC(=O)NC(C)CCc1ccccc1 (stereo not given),i
COc1cc(NC(=O)COc2ccc(C)cc2Br)cc(OC)c1,i
SMILES,Chlamy TAG
O=C(Nc1ccc(I)cc1)C1CCN(C(=O)c2ccc(F)cc2)CC1,i
CC(C)CNC(=O)C(=O)Nc1cccc(Cl)c1,i
Cc1ccc2ccc(C(Nc3ccccn3)c3ccc(O)cc3)c(O)c2n1 (stereo not given),i
Cc1ccc(NC(=O)CCC(=O)O)c(C)c1,i
O=C(CCc1ccccc1)Nc1ccccc1C(=O)NCc1ccccc1,i
c1ccc(OCCCN2CCOCC2)cc1,i
Cc1ccc(C(=O)NCC2CCCO2)cc1Br (stereo not given),i
CN1CCN(CCCOc2cc(Cl)ccc2Cl)CC1,+
CCN1CCN(Cc2ccc(-c3ccccc3[N+](=O)[O-])o2)CC1,i
O=C(COc1ccc(Cl)cc1Br)NCCN1CCOCC1,i
COc1ccc(C(=O)c2ccc(N3CCN(C)CC3)c([N+](=O)[O-])c2)cc1,+
O=[N+]([O-])c1ccc(N2CCN(Cc3ccsc3)CC2)cc1,i
COc1ccc(CCNC(=O)c2ccc(N3CCOCC3)c([N+](=O)[O-])c2)cc1OC,i
C=CCn1c(SCC(=O)O)nnc1-c1ccccc1,i
COc1cccc(CN2CCC(N3CCN(c4ccccc4OC)CC3)CC2)c1,i
Fc1ccccc1CSc1nc2ncccc2[nH]1,i
COc1cc(C(=O)Nc2ccc(S(=O)(=O)N3CCCCC3C)cc2)cc(OC)c1OC (stereo not given),i
Clc1cc(Br)ccc1OCCOCCN1CCOCC1,+
COc1cc(OC)cc(C(=O)N2CCN(C(=O)C(c3ccccc3)c3ccccc3)CC2)c1,i
CCn1c(SCc2nc3ccc([N+](=O)[O-])cc3[nH]2)nc2ccccc21,i
O=C(CN(c1cccc([N+](=O)[O-])c1)S(=O)(=O)c1ccccc1)N[C@@H]1CCCC[C@H]1O,i
Cc1ccc(CN2CCC(C(=O)NCc3ccccc3Cl)CC2)cc1,+
COc1cc(C(=O)Nc2nc3ccccc3n2C)cc(OC)c1OC,i
COc1ccc(OCC(=O)Nc2cc(OC)c(OC)cc2C(=O)O)cc1,i
O=C(/C=C/c1ccc(Cl)cc1Cl)Nc1cccc(NC(=O)c2ccco2)c1,i
SMILES,Chlamy TAG
CCOc1ccc2cc(C=O)c(=O)[nH]c2c1,i
COc1ccc(/C(C)=C2\SC(N3CCOCC3)=NC2=O)cc1,i
CN(C)C1=C(Nc2cccc(Cl)c2)C(=O)c2ccccc2C1=O,i
O=C(Nc1ccccc1F)c1c(F)c(F)c(F)c(F)c1F,i
CCOc1ccc(NC(=O)c2ccc(NC(C)=O)cc2)cc1,i
N#Cc1ccc(C#N)c(-c2ccccc2)c1,i
CCOc1ccccc1NC(=O)C1CCN(C(=O)c2ccc(OC)cc2)CC1,i
COc1ccc(S(=O)(=O)N(CC(=O)NC2CC2)c2ccc(Cl)cc2)cc1,i
Nc1ccc2oc(-c3cc(Cl)ccc3Br)nc2c1,i
CCOc1ccccc1C(=O)NC1CC1,+
O=C(CSc1nc2ccc(NC(=O)c3ccccc3Cl)cc2s1)NC1CC1,i
CN1CCN(c2ccc(C(=O)c3ccc(Cl)cc3)cc2[N+](=O)[O-])CC1,i
COc1cccc(CN2CCN(C(=O)C(c3ccccc3)c3ccccc3)CC2)c1OC,i
Cc1ccc(OCCCN2CCOCC2)cc1C,i
Cc1ccc([N+](=O)[O-])cc1NC(=O)c1cccc(S(=O)(=O)N2CCOCC2)c1,i
COc1cccc(N2CCN(C3CCC(C)C3)CC2)c1 (stereo not given),i
